The values below come from PubChem BioAssay (NCI).

About 83,000 compounds went through this panel and 20% of them were active in at least one assay; those are over-represented in the sample as a whole.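 Activity criterion: percent growth below 10, measured after cells in 96-well plates were exposed to a single compound concentration for 48 hours.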 A number with no mark means an inactive call. The source made the active and inactive calls.

In the assay the test system is NCI-H460 lung. Kind of assay: NCI-60 one-dose screen, 48 h (100 = growth as untreated, 0 = no growth, -100 = all killed). The following applies: 10 µM unless noted.
`Cc1cc2ccccc2c[n+]1CC(=O)c1ccc(-c2ccccc2)cc1`: the growth is 45.9%.

Turning to `COC(=O)c1ccc2c(c1)n(Cc1ccc3ccccc3c1)c[n+]2Cc1ccc2ccccc2c1`, the growth was 28.6%.

`Cc1c(Cl)cccc1NC(=O)c1sc2nc3c(cc2c1N)CCCCC3`: the growth was 16.4%.

For `C=C1C(=O)O[C@H]2[C@H]1CC/C(COC(=O)c1cn(C)c3ccccc13)=C\CC[C@@]1(C)O[C@@H]21`, the growth was 39.7%.

For the compound `Sc1cccc2cccnc12`, the growth is 6.81% (active).

Take `O=C(CCl)N1CCCc2ccccc21`: the growth was 99.3%.

For the compound `Cc1cccc(C)c1NC(=O)CN(CC(C)C)CC(O)COc1ccccc1` (configuration not stated), the growth was 111%.

On to `OCCNc1nc(NCCO)nc(Nc2ccc(C3=NN(c4cc(Cl)cc(Cl)c4)C(c4ccc(Cl)cc4)C3)cc2)n1` (configuration not stated), for which the growth was -22.7% (active).

Consider `CC(C)(C)c1nn(-c2ccccc2)c2c1COCN2Cc1ccc(Cl)cc1`, for which the growth is 81.1%.

As to `NS(=O)(=O)c1ccc(N2Cc3cc(Cl)ccc3OC3=C2C(=O)N(CC2CCCCC2)C3=O)cc1`, the growth was -55.1% (active).

For `C#C[C@@]1(O)[C@@H](CO)O[C@@H](n2cc(-c3ccco3)c3c(N)ncnc32)[C@@H]1O`, the growth is 52.1%.

As for `NC(=O)CN1C(=O)c2ccccc2C1=O`, the growth is 106%.

Regarding `CC1CCCN(CCCCCOc2ccc3oc4ccc(Cl)cc4c(=O)c3c2)C1` (configuration not stated), the growth was 54.5%.

For the compound `O=c1[nH]c(-c2cccc(F)c2)cc2cc(F)ccc12`, the growth is 13.9%.

Consider `O=C(O)COc1ccc2c(=O)c3sc4c(=O)c5ccccc5c(=O)c4c3c(=O)c2c1`, for which the growth is -63.2% (active).

As for `CCOC(=O)/C=C1\SC(=Nc2ccc(C#N)cc2)N(CCN2C(=O)/C(=C/C(=O)OCC)SC2=Nc2ccc(C#N)cc2)C1=O`, the growth is 31.6%.

Turning to `COC(=O)/C=C1\SC(=Nc2ccc(F)cc2)N(CCc2c[nH]c3ccccc23)C1=O`, the growth was 104%.

As to `CCN1CCN(Cc2ccc(NC(=O)c3cccc(C#Cc4cccc5[nH]nc(N)c45)c3)cc2C(F)(F)F)CC1`, the growth is -72.2% (active).

`CC[C@H](Nc1ncnc2nc[nH]c12)c1nc2cccc(CC(=O)c3ccc(C(=O)NO)cc3)c2c(=O)n1-c1ccccc1`: the growth was 89.9%.

Regarding `CC(=O)OCC1OC(OC2C(COC(C)=O)OC(OCCC[S-])C(OC(C)=O)C2OC(C)=O)C(OC(C)=O)C(OC(C)=O)C1OC(C)=O.[Au+].c1ccc(CN2[CH-]N(Cc3ccccc3)C(c3ccccc3)=C2c2ccccc2)cc1` (configuration not stated), the growth was 15%.

For `O=S(=O)(O)c1ccc(N=NSc2ccc3ccccc3c2)cc1`, the growth was 98.1%.

For `C[C@H]1[C@H](C)CC[C@]2(C(=O)OCCOCCOCC[P+](c3ccccc3)(c3ccccc3)c3ccccc3)CC[C@]3(C)C(=CC[C@@H]4[C@@]5(C)CC[C@H](OC(=O)C(Cl)Cl)C(C)(C)[C@@H]5CC[C@]43C)[C@H]12`, the growth is 6.27% (active).

For `O=c1c2ccccc2oc2ccc(OCCCCCN3CCCCCC3)cc12`, the growth was 78.9%.

`Nc1c(C(=O)Nc2ccccn2)sc2nc3c(cc12)C(=O)CCC3`: the growth was 6.33% (active).

Consider `COc1ccc(-n2cc(-c3ccc(Cl)c(Cl)c3)[nH]c2=O)cc1OC`, for which the growth was 107%.

With `Cc1ccc(C(=O)/C(=C/c2ccc([N+](=O)[O-])cc2)S(=O)Cc2ccccc2)cc1` (configuration not stated), the growth is 22.1%.

For `C=CCn1c(CN2CCN(c3cc4c(cc3F)c(=O)c(C(=O)O)cn4C3CC3)CC2)n[nH]c1=S`, the growth is 108%.

For the compound `CC(=O)c1ccc(NC(=O)CSc2nnc(-c3cc(-c4ccc(C)cc4)nc4ccccc34)o2)cc1`, the growth is 10.5%.

Consider `Cn1cc(-c2ccc3c(c2)ncn3-c2ccc(CC(=O)Nc3cc(C(C)(C)C)on3)cc2)cn1`, for which the growth was 28.5%.

In the case of `CN(C)[C@@H]1C(=O)C(C(N)=O)=C(O)[C@@]2(O)C(=O)C3=C(O)c4c(O)cc(CN5CCc6ccccc6C5)c(Cl)c4C[C@H]3C[C@@H]12`, the growth is -68.7% (active).

Regarding `CC(=O)Oc1c2c(nc3c1c1ccccc1n3Cc1ccccc1)-c1ccccc1C2`, the growth is 98.2%.

Regarding `CC(C)(C)c1nc2c(s1)c1nc(N)ncc1c1ccc(NS(=O)(=O)c3c(F)cccc3F)c(F)c12`, the growth is 52.5%.

Take `COc1cc(C(=O)N2CCN(c3ccccc3OC)CC2)c(NC(=O)c2cnccn2)cc1OCc1ccccc1`: the growth is 121%.

Turning to `c1ccc(-c2cn3ccnc3c(-c3ccc4c(c3)ncn4C3CCCCC3)n2)cc1`, the growth is 104%.

Turning to `C#Cc1ccccc1NC(=O)c1sc2nc3c(cc2c1N)CCCCC3`, the growth is 104%.

Take `O=C1[C@@H](OS(=O)(=O)CC(F)(F)F)[C@H](c2ccc(F)cn2)N1c1cc2c3ccccc3ccc2c2ccccc12`: the growth is 104%.

On to `CC(C)CSc1nc(Nc2ccccc2)c(C#N)c(-c2ccc(F)cc2)n1`, for which the growth is 3.5% (active).
